Compounds with a hit are over-represented: about 8.1% of the library has one in this group of screens.
MCF10A rereplic: A quantitative high throughput screen for small molecules that induce DNA re-replication in MCF 10a normal breast cells; MCF 10A DNA re-replication, Hoechst nuclear intensity, 48 h; Potency, µM (series often up to 46.1 µM), most hits filed as activators; hit rate 2.9% among 350,000; AID 624296, 2012; also: nearly all actives have a fitted effect of over 50% in size
SW480 rereplic: A quantitative high throughput screen for small molecules that induce DNA re-replication in SW480 colon adenocarcinoma cells. SW480 DNA re-replication, Hoechst DNA content imaging, 48 h. Potency, µM (top dose mostly 46.1 µM), hits mostly activators. hit rate 1.8% among 340,000. AID 624297, 2012; also: nearly all actives have a fitted effect of over 55% in size
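Cells (250 per well) received 23 nL compound or DMSO by pin tool and were kept 48 hr at 37 C, 5% CO2. Nuclei were then stained with Hoechst for 40 min and scanned for DNA content.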
ELG1 repair inh: qHTS screen for small molecules that inhibit ELG1-dependent DNA repair in human embryonic kidney (HEK293T) cells expressing luciferase-tagged ELG1. HEK293T ELG1-luciferase reporter, luminescence, 16 h; DNA damage induced by 5-fluorouridine. Potency, µM (top dose mostly 46.1 µM), most hits filed as inhibitors. hit rate 2.3% among 330,000. AID 504467, 2011; also: nearly all actives have a fitted effect of over 55% in size
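Reporter activity after DNA damage by 5-fluorouridine is monitored. Compound-treated cells incubate 16 hr at 37 °C, then ONE-Glo is added for 30 min before luminescence reading.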
KB-V1 cytotox: qHTS assay for MDR1-selective chemotherapeutics: Primary screen using the drug-selected MDR subline cells KB-V1; KB-V1 MDR cells viability, CellTiter-Glo, 72 h; Potency, µM (titrated, usually from 46.1 µM), actives largely listed as cytotoxic; hit rate 3.4% among 400,000; also: nearly all actives have a fitted effect of over 60% in size
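Cells of the MDR subline KB-V1 are plated, dosed with compound at multiple concentrations, and incubated 72 h at 37 degrees C; CellTiter-Glo is then added and luminescence read after 10 min.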
KB-3-1 cytotox: qHTS assay for MDR1-selective chemotherapeutics: Primary screen using the parental adenocarcinoma cell KB-3-1. Potency, µM (highest dose often 46.1 µM), most hits filed as cytotoxic. hit rate 1.4% among 400,000. KB-3-1 viability, CellTiter-Glo ATP luminescence, 72 h; also: nearly all actives have a fitted effect of over 60% in size
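Cells are dispensed, compounds pinned in, plates held at 37 °C for 72 h, then CellTiter-Glo is added and luminescence read after 10 minutes. Cell line: parental KB-3-1 in phenol-red-free DMEM, 10% FBS.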
Of the large screens only hits and unclear results are named; the others gave an inactive call. Calls follow the shape of the dose curve; as a rule, active = well fitted curve in the direction sought with a large enough effect; inconclusive = small, poorly fitted or top-dose-only effect, or another doubt; inactive = no such curve, though single readings can be large; an effect the other way counts as inactive or inconclusive.

CCOc1ccc(CN2C(=O)c3ccccc3Sc3ccc(C(=O)NC4CCC(C)CC4)cc32)cc1 (stereo not given)	none (no result: MCF10A rereplic, SW480 rereplic, ELG1 repair inh)
COc1ccc(NC(=O)C2C3C=CC4(O3)C2C(=O)N(CCN2CCCCC2)C4C(=O)NC2CCCC(C)C2C)cc1 (stereo not given)	MCF10A rereplic inconclusive, SW480 rereplic 26µM
COCCN1C[C@@H](CO)O[C@@H](n2cnc3c(N(C)C)ncnc32)C1	none (no result: MCF10A rereplic, SW480 rereplic, ELG1 repair inh)
C=CCn1c(C)cc(C(=O)CSc2nnc(NCc3ccccc3)s2)c1C	MCF10A rereplic 3.66µM, SW480 rereplic inconclusive, KB-V1 cytotox 10.3µM, KB-3-1 cytotox 13µM
CC(C)N(Cc1ccccc1)C(=O)c1nc(-c2ccc(Cl)cc2)n2c1CCCCC2	KB-V1 cytotox 16µM (no result: MCF10A rereplic, SW480 rereplic, ELG1 repair inh)
O=c1ccc2cc3c(-c4ccccc4)coc3cc2o1	MCF10A rereplic 23.1µM, KB-V1 cytotox 6.51µM, KB-3-1 cytotox 18.4µM
CC(C)(C)OC(=O)NC(CNCc1ccccc1)Cc1ccccc1 (stereo not given)	MCF10A rereplic inconclusive, SW480 rereplic inconclusive
Cc1ccc2nc(N(CCCN(C)C)C(=O)c3ccc4c(c3)CCCC4)sc2c1	MCF10A rereplic inconclusive, SW480 rereplic inconclusive, KB-V1 cytotox 4.1µM, KB-3-1 cytotox inconclusive
COc1ccc(CCNC(=O)c2cccc3c2C(=O)N(C2CCCCC2)C3)cc1OC	ELG1 repair inh inconclusive, KB-V1 cytotox 18µM
CC1(C)Cc2nc3sc4c(=O)n(CC(N)=O)cnc4c3cc2CO1	ELG1 repair inh inconclusive
Cc1ccccc1CNC(=O)C(=O)NCC(c1ccco1)S(=O)(=O)c1ccc(F)cc1 (stereo not given)	KB-V1 cytotox inconclusive (no result: MCF10A rereplic, SW480 rereplic, ELG1 repair inh)
COCCNc1nc(NCCN2CCNC2=O)c2sc(-c3ccccc3)cc2n1	none (no result: MCF10A rereplic, SW480 rereplic, ELG1 repair inh)
CC(=O)N1N=C(c2ccc(Br)cc2)CC1c1cn(C)c2ccccc12 (stereo not given)	MCF10A rereplic 18µM, KB-V1 cytotox inconclusive
O=C1CCC[C@@H]2[C@@H](Cc3ccccc3)[C@@H](Nc3ccccc3)C[C@@H]3CCN1[C@@H]32	KB-V1 cytotox inconclusive (no result: MCF10A rereplic, SW480 rereplic, ELG1 repair inh)
Cc1cc(OC2CCCCC2)nc(NCc2ccccc2)n1	none
CCc1nc2ccccc2c(=O)n1NC(=O)c1c(O)c2ccccc2[nH]c1=O	MCF10A rereplic inconclusive, KB-V1 cytotox 2.9µM, KB-3-1 cytotox inconclusive
COc1ccc(OCCNC(=O)c2ccccc2OCC(=O)N2CCCCC2)cc1	ELG1 repair inh 23.1µM, KB-V1 cytotox inconclusive, KB-3-1 cytotox inconclusive
CSc1ccccc1C(=O)C1CCCN(C(=O)c2ccc(N3CCOCC3)cc2)C1 (stereo not given)	ELG1 repair inh inconclusive
O=C(OCCN1C(=O)c2ccccc2C1=O)c1cc(S(=O)(=O)N2CCOCC2)ccc1Cl	none
O=C(Nc1ccc(-n2nncc2-c2ccco2)cc1)c1cccc(F)c1	MCF10A rereplic inconclusive, ELG1 repair inh inconclusive, KB-V1 cytotox 16.4µM
Cc1ccc(-n2nc(C)c3c2C(Br)C(C)(C)CC3=O)nc1 (stereo not given)	MCF10A rereplic inconclusive (no result: ELG1 repair inh)
COc1ccc(CCNC(=O)C2CC(=O)N(c3ccc(C)cc3)C2)cc1OC (stereo not given)	none
O=C(CCl)NCc1c(Cl)cccc1-n1cccc1	MCF10A rereplic 18µM, ELG1 repair inh inconclusive
OCC[C@@H]1C[C@H](O)[C@@H](O)[C@@]2(OCc3ccc4ccccc4c32)O1	none (no result: MCF10A rereplic, SW480 rereplic, ELG1 repair inh)
Cc1cccc(NC(=O)CN(CC2CCCO2)C(=O)c2oc3ccc(F)cc3c2C)c1C (stereo not given)	ELG1 repair inh inconclusive, KB-V1 cytotox 5.17µM
CCOc1ccc(N(CC(=O)Nc2ccccc2Cl)S(C)(=O)=O)cc1	MCF10A rereplic inconclusive, SW480 rereplic 21µM, KB-V1 cytotox inconclusive, KB-3-1 cytotox inconclusive
CC1=NN(C(=S)Nc2ccccc2)C(c2ccccc2)C1 (stereo not given)	ELG1 repair inh inconclusive
COc1ccc(NCc2cccn2-c2nnc(N3CCOCC3)s2)cc1OC	KB-V1 cytotox inconclusive (no result: MCF10A rereplic, SW480 rereplic, ELG1 repair inh)
CN(C)S(=O)(=O)c1cccc(-c2nn(-c3ccccc3)cc2/C=C2\SC(=S)NC2=O)c1	MCF10A rereplic inconclusive, ELG1 repair inh 23µM, KB-V1 cytotox inconclusive, KB-3-1 cytotox inconclusive
CCCn1cnc2c(sc3nc4c(cc32)CSC(C)(C)C4)c1=O	ELG1 repair inh inconclusive
